# “And” between values parts separate entries of the source, which are not always exact repeats. Equal values may be shown once. Records with an inconclusive call do not appear. The source made the active and inactive calls.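 How the source made its calls, unless noted: active means normalized viability below 100% at a tested concentration; inactive means the rest.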
# Legend:
# [1] = viability loss in pontine glioma line – cell-based, SU-DIPG-XXV, MIPE5.0, CellTiter-Glo, qHTS, dose response (AID 1347065; cut-off not given, nearly all actives have AC50 up to about 26 µM;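 further: cells exposed to compound for 48 hours before ATP readout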); conditions: CellTiter-Glo ATP luminescence
# [2] = SU-DIPG-VI glioma cell viability, MIPE4.0 library, CellTiter-Glo luminescence, qHTS (AID 1347066; cut-off not given, nearly all actives have AC50 up to about 30 µM;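 further: cells exposed to compound for 48 hours before readout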); conditions: CellTiter-Glo ATP luminescence
# [3] = SU-DIPG-XXV glioma cell viability, MIPE5.0 library, qHTS (AID 1347068; cut-off not given, nearly all actives have IC50 up to about 30 µM)
# [4] = sensitizers of A549 cells to miR-34 induction, primary screen, imaging, A549 dox-inducible miR-34, nuclei and caspase counts (AID 1347080;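 active means compounds whose cell count with miR-34 switched on is under 0.7 times the count with it off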); conditions: A549 miR-34 inducible, Hoechst nuclei count, 48 h
# [5] = survival rescue of mitochondrial mutant cells in low glucose, primary screen, MELAS cybrids, Rieske KO mouse fibroblasts, CellTiter-Glo (AID 1508586;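 active means mean z-score across replicates of 1.96 or higher in either the MELAS or the Rieske mutant cell line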;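 further: z relative to plate mean and SD of compound and empty wells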)
# [6] = viability rescue of complex I mutant cybrids, primary screen, cell-based, galactose medium, ATP luminescence (AID 1645843;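 active means z-score of at least 1.8 in each of two replicates, scored against plate mean and spread of sample wells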;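 further: positive z means more ATP and so rescue of galactose-driven cybrid death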); conditions: complex I mutant cybrid cells, 72 h, stronger effect = higher value
# [7] = JHH-DIPG-1 glioma cell viability, MIPE5.0 library, CellTiter-Glo luminescence, qHTS (AID 1347067; cut-off not given, nearly all actives have AC50 up to about 26 µM;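 further: cells exposed to compound for 48 hours before readout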); conditions: JHH-DIPG-1 glioma viability, CellTiter-Glo ATP luminescence
# [8] = molecular target: NAD(+) hydrolase SARM1 (Homo sapiens) (UniProt Q6SZW1); test: SARM1 TIR NADase inhibitors, cell lysate, NAD-Glo luminescence (AID 1508614;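 active means compound whose remaining NAD level is above about 45 nM, limit read from the data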); conditions: SAM-TIR HEK293T lysate NADase, at 1 µM, stronger effect = higher value
# [9] = molecular target: Mitogen-activated protein kinase 7 (Homo sapiens) (UniProt Q13164); test: ERK5 transactivation activators in reporter cells, primary screen, cell-based, HTS (AID 1508626;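 active means luciferase signal above three times the same-plate solvent-only control wells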;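 further: luciferase driven by Gal4-ERK5 fusion binding five Gal4 sites before minimal TATA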); conditions: HeLa Gal4-ERK5 transactivation, 18 h, at 5 µM, stronger effect = higher value
# [10] = modifiers of HSF1 nuclear foci, imaging, Selleck Cancer Library (AID 1347162; in the data active means plate-normalised HSF1 focus index below about 0.46); conditions: human cells, at 10 µM; SSMD: measured here: HSF1 foci SSMD mean; cell count: measured here: cell number; plate-normalised HSF1 focus index: stronger effect = lower value
# [11] = ovarian cancer cell viability with rucaparib, profiling panel, oncology-focused library, rucaparib conditional (AID 1508598); conditions: patient-derived ovarian cancer cells, CellTiter-Glo viability, 144 h, stronger effect = lower value
# [12] = stronger effect = lower value, cell number ratio, induced over uninduced
# [13] = measured here: relative caspase fold change +Dox/-Dox
# [14] = measured here: total cells with miR-34 induction, stronger effect = lower value
# [15] = measured here: total cells without miR-34 induction
# [16] = MELAS cybrid survival, CellTiter-Glo 48 h, stronger effect = higher value
# [17] = Rieske KO mouse fibroblast survival, CellTiter-Glo 72 h
# Chain of NAD(+) hydrolase SARM1 (Homo sapiens) (Q6SZW1 whole entry, looked up, the tested form may be a part): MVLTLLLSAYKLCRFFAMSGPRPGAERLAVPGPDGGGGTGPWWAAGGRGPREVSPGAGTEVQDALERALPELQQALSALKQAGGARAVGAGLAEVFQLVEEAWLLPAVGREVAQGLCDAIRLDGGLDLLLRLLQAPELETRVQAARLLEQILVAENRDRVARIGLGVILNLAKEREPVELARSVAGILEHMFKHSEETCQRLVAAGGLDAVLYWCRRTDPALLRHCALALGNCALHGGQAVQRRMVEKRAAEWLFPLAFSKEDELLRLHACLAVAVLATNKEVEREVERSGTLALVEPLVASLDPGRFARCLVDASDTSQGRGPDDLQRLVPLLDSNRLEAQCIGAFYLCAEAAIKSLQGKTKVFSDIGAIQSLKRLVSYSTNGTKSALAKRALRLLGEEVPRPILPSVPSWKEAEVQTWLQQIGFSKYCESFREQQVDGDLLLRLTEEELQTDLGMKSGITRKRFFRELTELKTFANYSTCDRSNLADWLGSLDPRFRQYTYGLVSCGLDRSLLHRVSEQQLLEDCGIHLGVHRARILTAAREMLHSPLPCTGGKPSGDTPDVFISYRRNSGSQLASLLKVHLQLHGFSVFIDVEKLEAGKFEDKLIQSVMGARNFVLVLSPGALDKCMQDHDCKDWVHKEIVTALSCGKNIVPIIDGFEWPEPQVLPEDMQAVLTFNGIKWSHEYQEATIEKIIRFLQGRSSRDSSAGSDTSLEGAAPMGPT
# Chain of Mitogen-activated protein kinase 7 (Homo sapiens) (Q13164 whole entry, looked up, the tested form may be a part): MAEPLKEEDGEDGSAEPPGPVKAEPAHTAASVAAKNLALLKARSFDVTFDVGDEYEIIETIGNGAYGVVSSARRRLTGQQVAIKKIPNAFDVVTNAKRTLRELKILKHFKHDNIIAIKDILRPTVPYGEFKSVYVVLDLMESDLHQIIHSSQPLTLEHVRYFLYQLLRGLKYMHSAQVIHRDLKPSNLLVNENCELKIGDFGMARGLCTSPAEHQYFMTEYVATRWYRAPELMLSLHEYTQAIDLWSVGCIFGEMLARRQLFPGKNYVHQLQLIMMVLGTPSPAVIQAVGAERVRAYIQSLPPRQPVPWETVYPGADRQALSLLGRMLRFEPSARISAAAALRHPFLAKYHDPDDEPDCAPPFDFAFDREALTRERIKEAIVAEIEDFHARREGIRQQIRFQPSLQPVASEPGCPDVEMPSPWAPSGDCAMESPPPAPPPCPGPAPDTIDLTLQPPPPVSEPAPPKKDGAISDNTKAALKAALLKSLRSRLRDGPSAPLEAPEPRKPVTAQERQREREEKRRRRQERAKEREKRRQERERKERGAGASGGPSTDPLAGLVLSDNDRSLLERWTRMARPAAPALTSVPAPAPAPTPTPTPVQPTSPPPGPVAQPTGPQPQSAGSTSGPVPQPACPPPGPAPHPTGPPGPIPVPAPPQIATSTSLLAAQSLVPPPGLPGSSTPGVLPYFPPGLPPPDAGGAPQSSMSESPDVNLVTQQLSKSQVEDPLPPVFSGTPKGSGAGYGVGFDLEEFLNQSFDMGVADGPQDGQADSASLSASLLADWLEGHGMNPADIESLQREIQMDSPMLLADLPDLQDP
smiles,measurement,setting,value
CCOc1cc(N)c(Cl)cc1C(=O)NCC1CN(Cc2ccc(F)cc2)CCO1 (centres undefined),outcome,[1],inactive
same,outcome,[2],inactive
same,outcome,[3],inactive
same,fold change,[4]; [12],0.847 (inactive) and 0.952 (inactive)
same,fold change,[4]; [13],1.51 and 0.602
same,cell count,[4]; [14],7930 and 7020
same,cell count,[4]; [15],9370 and 7370
same,z-score,[5]; [16],-0.303 (inactive)
same,z-score,[5]; [17],-0.205
same,z-score,[6],0.725 (inactive)
Cn1c(NCCN(CCO)CCCc2ccc([N+](=O)[O-])cc2)cc(=O)n(C)c1=O,outcome,[1],inactive
same,outcome,[7],inactive
same,outcome,[3],inactive
same,fold change,[4]; [12],0.987 (inactive) and 0.875 (inactive)
same,fold change,[4]; [13],1.91 and 1.23
same,cell count,[4]; [14],8810 and 9410
same,cell count,[4]; [15],8920 and 10800
same,z-score,[5]; [16],0.423 (inactive) and 0.101 (inactive)
same,z-score,[5]; [17],0.302 and -0.676
same,z-score,[6],0.115 (inactive) and 0.85 (inactive)
CCN(CC)CCOc1ccc(/C(=C(\Cl)c2ccccc2)c2ccccc2)cc1,AC50,[1],13.2 µM (active)
same,outcome,[2],inactive
same,outcome,[3],inactive
same,fold change,[4]; [12],0.868 (inactive)
same,fold change,[4]; [13],0.906
same,cell count,[4]; [14],10700
same,cell count,[4]; [15],12300
CO[C@@H]1[C@@H](OC(N)=O)[C@@H](O)[C@H](Oc2ccc3c(O)c(NC(=O)c4ccc(O)c(CC=C(C)C)c4)c(=O)oc3c2C)OC1(C)C,outcome,[1],inactive
same,outcome,[2],inactive
same,outcome,[3],inactive
same,fold change,[4]; [12],0.761 (inactive)
same,fold change,[4]; [13],1.98
same,cell count,[4]; [14],10300
same,cell count,[4]; [15],13600
same,z-score,[5]; [16],0.0759 (inactive)
same,z-score,[5]; [17],-1.01
same,remaining NAD,[8],10 nM (inactive)
same,luciferase signal,[9],44 AU (inactive)
C[N+]1(C)[C@@H]2CC(OC(=O)[C@H](CO)c3ccccc3)C[C@H]1[C@@H]1O[C@@H]12 (some centres undefined),outcome,[1],inactive
same,outcome,[2],inactive
same,outcome,[7],inactive
same,outcome,[3],inactive
same,remaining NAD,[8],10 nM (inactive)
same,luciferase signal,[9],32 AU (inactive)
COc1cc2c(N3CCN(C(=O)Nc4ccc(OC(C)C)cc4)CC3)ncnc2cc1OCCCN1CCCCC1,outcome,[1],inactive
same,outcome,[7],inactive
same,outcome,[3],inactive
same,fold change,[4]; [12],0.882 (inactive) and 0.979 (inactive)
same,fold change,[4]; [13],1.09 and 0.885
same,cell count,[4]; [14],7400 and 5330
same,cell count,[4]; [15],8380 and 5450
same,SSMD,[10],0.871
same,cell count,[10],7020
same,plate-normalised HSF1 focus index,[10],1.05 (inactive)
same,z-score,[5]; [16],-0.531 (inactive)
same,z-score,[5]; [17],0.343
same,viability,"[11]; at 0.000305 µM, OCI-C5x cells, with rucaparib 10 µM, 100% = cells with rucaparib alone",113% (inactive)
same,viability,"[11]; at 0.000305 µM, OCI-C5x cells, without rucaparib",103% (inactive)
same,viability,"[11]; at 0.000305 µM, OCI-P5x cells, with rucaparib 20 µM, 100% = cells with rucaparib alone",86.7% (active)
same,viability,"[11]; at 0.000305 µM, OCI-P5x cells, without rucaparib",88.3% (active)
same,viability,"[11]; at 0.00122 µM, OCI-C5x cells, with rucaparib 10 µM, 100% = cells with rucaparib alone",104% (inactive)
same,viability,"[11]; at 0.00122 µM, OCI-C5x cells, without rucaparib",105% (inactive)
same,viability,"[11]; at 0.00122 µM, OCI-P5x cells, with rucaparib 20 µM, 100% = cells with rucaparib alone",97% (active)
same,viability,"[11]; at 0.00122 µM, OCI-P5x cells, without rucaparib",88.4% (active)
same,viability,"[11]; at 0.00488 µM, OCI-C5x cells, with rucaparib 10 µM, 100% = cells with rucaparib alone",112% (inactive)
same,viability,"[11]; at 0.00488 µM, OCI-C5x cells, without rucaparib",97.5% (active)
same,viability,"[11]; at 0.00488 µM, OCI-P5x cells, with rucaparib 20 µM, 100% = cells with rucaparib alone",114% (inactive)
same,viability,"[11]; at 0.00488 µM, OCI-P5x cells, without rucaparib",96.8% (active)
same,viability,"[11]; at 0.0195 µM, OCI-C5x cells, with rucaparib 10 µM, 100% = cells with rucaparib alone",109% (inactive)
same,viability,"[11]; at 0.0195 µM, OCI-C5x cells, without rucaparib",98.4% (active)
same,viability,"[11]; at 0.0195 µM, OCI-P5x cells, with rucaparib 20 µM, 100% = cells with rucaparib alone",130% (inactive)
same,viability,"[11]; at 0.0195 µM, OCI-P5x cells, without rucaparib",92.4% (active)
same,viability,"[11]; at 0.0781 µM, OCI-C5x cells, with rucaparib 10 µM, 100% = cells with rucaparib alone",113% (inactive)
same,viability,"[11]; at 0.0781 µM, OCI-C5x cells, without rucaparib",105% (inactive)
same,viability,"[11]; at 0.0781 µM, OCI-P5x cells, with rucaparib 20 µM, 100% = cells with rucaparib alone",115% (inactive)
same,viability,"[11]; at 0.0781 µM, OCI-P5x cells, without rucaparib",94.2% (active)
same,viability,"[11]; at 0.313 µM, OCI-C5x cells, with rucaparib 10 µM, 100% = cells with rucaparib alone",119% (inactive)
same,viability,"[11]; at 0.313 µM, OCI-C5x cells, without rucaparib",113% (inactive)
same,viability,"[11]; at 0.313 µM, OCI-P5x cells, with rucaparib 20 µM, 100% = cells with rucaparib alone",146% (inactive)
same,viability,"[11]; at 0.313 µM, OCI-P5x cells, without rucaparib",90.4% (active)
same,viability,"[11]; at 1.25 µM, OCI-C5x cells, with rucaparib 10 µM, 100% = cells with rucaparib alone",123% (inactive)
same,viability,"[11]; at 1.25 µM, OCI-C5x cells, without rucaparib",117% (inactive)
same,viability,"[11]; at 1.25 µM, OCI-P5x cells, with rucaparib 20 µM, 100% = cells with rucaparib alone",105% (inactive)
same,viability,"[11]; at 1.25 µM, OCI-P5x cells, without rucaparib",90% (active)
same,viability,"[11]; at 5 µM, OCI-C5x cells, with rucaparib 10 µM, 100% = cells with rucaparib alone",158% (inactive)
same,viability,"[11]; at 5 µM, OCI-C5x cells, without rucaparib",138% (inactive)
same,viability,"[11]; at 5 µM, OCI-P5x cells, with rucaparib 20 µM, 100% = cells with rucaparib alone",115% (inactive)
same,viability,"[11]; at 5 µM, OCI-P5x cells, without rucaparib",86.2% (active)
same,remaining NAD,[8],10 nM (inactive)

# Reference: PubChem BioAssay
